Source: publication PMC11024108

Molecular target: Septin-5 (UniProt Q9Z2Q6)
Experiment: cross-link between two proteins; cross-linking mass spectrometry

Chain of Septin-5 (Q9Z2Q6 whole entry): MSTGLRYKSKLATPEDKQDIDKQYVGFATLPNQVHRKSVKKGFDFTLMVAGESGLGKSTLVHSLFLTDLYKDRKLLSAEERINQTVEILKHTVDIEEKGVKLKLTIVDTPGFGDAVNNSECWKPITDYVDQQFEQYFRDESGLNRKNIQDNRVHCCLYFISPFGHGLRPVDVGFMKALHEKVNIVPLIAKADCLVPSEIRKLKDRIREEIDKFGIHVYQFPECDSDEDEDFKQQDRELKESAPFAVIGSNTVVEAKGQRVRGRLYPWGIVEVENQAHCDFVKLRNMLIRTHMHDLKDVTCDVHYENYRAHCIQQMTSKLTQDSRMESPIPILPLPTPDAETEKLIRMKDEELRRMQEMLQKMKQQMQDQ

Listed as a hit, yes:
Septin-6, Q9R1T4
Septin-4, P28661
Septin-8, Q8CHH9
Septin-11, Q8C1B7
